Compounds with a hit are over-represented: about 12% of the library has one in this group of screens.
BAZ2B block: BAZ2B (human) inhibition; Q9UIF8; AlphaScreen BAZ2B-H3K14Ac peptide displacement; Potency, µM (top dose mostly 114 µM), usual class: inhibitors; 360,000 compounds, 4.4% hits; note: nearly all actives have a fitted effect of over 60% in size
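AlphaScreen displacement of biotin-H3(5-23)K14Ac peptide (50 nM final) from BAZ2B (50 nM final) in PBS pH 7.4, 0.01% Tween-20; complex preformed 30 min RT, then compounds (top 110 uM) 30 min RT, beads 20 min dark.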
HP1b chromo inh: blocks HP1-beta chromodomain binding to methylated histone tails | Potency, µM (highest dose often 114 µM), actives largely listed as inhibitors | 390,000 compounds, 0.56% hits | AID 540317 | AlphaScreen HP1-beta / biotin-H3K9me3 peptide binding; note: nearly all actives have a fitted effect of over 70% in size
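HP1-beta protein (50 nM final) preincubated 30 min at room temperature with biotinylated H3(1-18)K9me3 peptide (50 nM) in PBS pH 7.4, 0.01% Tween-20, then compound added for 30 min. AlphaScreen streptavidin donor/nickel chelate acceptor beads (10 ug/mL final), 30 min dark, luminescence read.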
L3MBTL1 inh: blocks human L3MBTL1; AID 485360; AlphaScreen L3MBTL1–H3K9me1 peptide binding; Potency, µM (top dose mostly 57.1 µM), most hits filed as inhibitors; 230,000 compounds, 0.66% hits; note: nearly all actives have a fitted effect of over 60% in size
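L3MBTL1 (50 nM) pre-complexed 30 min with biotinylated H3(1-15)K9me1 peptide (75 nM), then compounds added for 30 min at room temperature; AlphaScreen streptavidin donor/nickel chelate acceptor beads (10 ug/mL final) read after 30 min dark incubation.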
Sfp inh: Sfp phosphopantetheinyl transferase inhibition. 310,000 compounds, 3.5% hits. Q9F4F7. Biochemical Sfp PPTase activity, qHTS. Potency, µM, usual class: inhibitors;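 note: the enzyme is Sfp with the accession as filed and its product quenches rhodamine fluorescence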
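Buffer: 50 mM Hepes-Na pH 7.6, 10 mM MgCl2, 0.01% Nonidet P-40, 0.01% BSA. Enzyme 15 nM, pre-exposed to compound 15 min; substrates then added and fluorescence change tracked over 30 min.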
G9a inh: blocks human histone lysine methyltransferase G9a | G9a H3K9 monomethylation, AlphaScreen, 2 h | 350,000 compounds, 8.8% hits | Potency, µM (doses to about 102 µM), actives largely listed as inhibitors | Q96KQ7 | AID 504332; note: nearly all actives have a fitted effect of over 75% in size
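Quantitative HTS format: methyltransferase activity on a biotin-tagged H3K9 peptide is measured by AlphaScreen, using a rabbit anti-monomethyl-H3K9 antibody with streptavidin donor and anti-IgG acceptor beads. Final levels are 20 nM enzyme, 500 nM peptide, 20 uM SAM; 2 h RT.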
JMJD2A Tudor: JMJD2A Tudor domain (human) inhibition; O75164; AlphaScreen JMJD2A-Tudor / H3K4me3 peptide binding; Potency, µM (top dose mostly 114 µM), usual class: inhibitors; 390,000 compounds, 4.4% hits; note: nearly all actives have a fitted effect of over 50% in size
A number is an active result; – = inactive; ? = inconclusive; · = not tested or not shown; [ ] = remark or other dose. Calls come from the whole dose curve; as a rule, active = well fitted curve in the direction sought with a large enough effect; inconclusive = small, poorly fitted or top-dose-only effect, or another doubt; inactive = no such curve, though single readings can be large; an effect the other way counts as inactive or inconclusive.

SMILES	BAZ2B block	HP1b chromo inh	L3MBTL1 inh	Sfp inh	G9a inh	JMJD2A Tudor
COc1cc(/C=N/N=C2/C(=O)Nc3ccccc32)cc(OC)c1O	50µM	–	–	–	2.8µM	?
CCn1ncc(Cl)c1C(=O)Nc1ccc2c(c1)CCC2	–	·	·	–	–	·
COC(=O)[C@H](C)NC(=O)/C=C/c1ccc(OC)cc1	–	–	–	?	70.8µM	–
O=C(CC(c1ccccc1)c1ccccc1)Nc1ncn[nH]1	79µM	–	·	–	–[12.7 µM]	–
CCN(c1ccccc1)S(=O)(=O)c1ccc(C(=O)Nc2nnc(C3CC3)o2)cc1	79µM	–	–	–	–	–
COC(=O)c1ccc(C(=O)OC)c(NC(=O)c2cnn3c(C(F)F)cc(-c4ccc(C)cc4)nc23)c1	–	–	·	·	–	–
Cc1ccccc1-c1cc(C(=O)O)nn1CC1CC(c2cccc([N+](=O)[O-])c2)=NO1 (stereo unspecified)	–	–	–	·	–[2.33 µM]	–
CCc1ccc(-n2c(Cn3nc(C(F)(F)F)cc3C)n[nH]c2=S)cc1	?	–	–	–	?	–
Cc1ccc(NC(=O)Cn2cnc3c(oc4ccccc43)c2=O)cc1Cl	?	–	·	·	?	–
NC(=O)CC(NC(=O)Cc1cccc2ccccc12)c1ccc(NCCCN2CCCC2=O)c([N+](=O)[O-])c1 (stereo unspecified)	–	–	–	–	71µM	–
Cc1cccc(Nc2nc(-c3cccs3)cs2)n1	–	–	–[11.4 µM]	–	8.9µM	–
O=C(NCc1ccccc1)C1Nc2ccc(OC(F)(F)F)cc2C2C=CCC12 (stereo unspecified)	·	–	·	·	·	–
O=C(C1=C(O)C(=O)N(CCN2CCOCC2)C1c1cccc(Br)c1)c1cccs1 (stereo unspecified)	–	–	·	–	56µM	–
CCOc1ccc(-c2cn(-c3cccc(SC)c3)c(=O)[nH]2)cc1	–	–	–	–	28µM	–
CC(C)CN(C(=O)COC(=O)c1nc(Cl)ccc1Cl)c1c(N)n(Cc2ccccc2)c(=O)[nH]c1=O	–	–	·	–	–	–
O=C(O)C1=C[C@H](c2ccc(F)cc2)C[C@H](OCCCCO)O1	79µM	–	·	–	–[12.7 µM]	–
Cc1ccc[n+](CC(=O)Nc2c(Cl)cc(Cl)cc2Cl)c1	–	–	–	–	–	–
N#C/C(C(=O)Nc1ccc(Cl)cc1)=C(/S)Nc1ccccc1	20µM	?	·	0.794µM	1.58µM	20µM
O=Cc1nc(-c2ccc(Cl)cc2)n2ccccc12	–	–	?	–	–	?
CCOC(=O)c1nnsc1NC(=O)Nc1ccc(OC)cc1	?	–	–	–	39.8µM	–
Cc1cc2c(c(=O)n1Cc1ccccn1)C(c1ccc3c(c1)OCO3)C(C#N)=C(N)O2 (stereo unspecified)	–	–	–	–	–[12.7 µM]	–
Nc1ccccc1Nc1cc(-c2ccccc2)nn1-c1ccccc1	35µM	?	?	–	32µM	32µM
CCc1ccc(NC(=O)C2CCCN2S(=O)(=O)c2ccc3c(c2)C(C)(C)C(=O)N3C)cc1 (stereo unspecified)	–	–	–	–	·	–
Cc1ccc(C(=O)NCCCNCCCN(C)C)cn1	?	–	·	–	?	50µM
O=C(NCc1ccccc1)C1=C[C@@H](c2coc3ccccc3c2=O)C[C@@H](OCCCCO)O1	–	–	?	–	–[12.7 µM]	–
SMILES	BAZ2B block	HP1b chromo inh	L3MBTL1 inh	Sfp inh	G9a inh	JMJD2A Tudor
Cc1ccc(N2C(=O)c3ccccc3C2Nc2ccccc2F)nc1 (stereo unspecified)	–	–	·	–	50µM	–
O=C(Nc1ncccc1O)c1ccc2c(c1)OCCO2	79.4µM	–	–	·	50.1µM	25.1µM
COCCN(C(=O)COC(=O)c1ccc(Cl)s1)c1c(N)n(Cc2ccccc2)c(=O)[nH]c1=O	–	–	–	·	?	–
CC(C)(C)NC(=O)CN(Cc1ccc2c(c1)OCO2)C(=O)CNS(=O)(=O)c1ccccc1	–	–	·	–	–	79.4µM
COc1ccc(-c2cn3nc(N4CCCC(C(=O)NCc5ccc(Cl)cc5)C4)sc3n2)cc1 (stereo unspecified)	–	–	·	·	–	–
CC(=O)NC(CC(=O)Nc1cccc(S(=O)(=O)N2CCOCC2)c1)c1ccccc1 (stereo unspecified)	–	–	–	·	–	–
Cc1ccc(-c2c(C(=O)N3CCN(c4cc(Cl)ccc4C)CC3)oc(=O)c3ccccc23)cc1	·	–	·	·	–	–
CCCN1CCC(NC(=S)Nc2ccc(OC)c(OC)c2)CC1	–	–	–	–	50.1µM	–
COC(=O)c1ccc(NS(=O)(=O)c2ccccc2)o1	–	–	·	–	40µM	–
CCOC(=O)c1c(NC(=O)CSc2nnc(-c3ccncc3)n2Cc2ccco2)sc(C)c1C	?	–	·	–	50.1µM	?
Cc1cccc(N2CCN(c3ccc(NC(=O)c4ccccc4)cc3C(=O)O)CC2C)c1 (stereo unspecified)	79µM	–	·	·	?	89µM
CC(=O)c1cc(C(=O)Nc2ccccc2C(=O)O)oc1C	–	–	?	–	50µM	56µM
Cc1cc(N2CCN(C)CC2)nc2ccc(NC(=S)N3CCN(c4ccccn4)CC3)cc12	?	–	·	–	50.1µM	?
CC(=O)CCc1ccc(OCC(O)CNC2CCCc3ccccc32)cc1 (stereo unspecified)	?	–	–	–	?	3.55µM
COc1ccc(-n2c(-c3ccc(Cl)cc3Cl)n[nH]c2=S)c(OC)c1	–	–	–	–	·	13µM
CCN1CCN(C(=O)c2ccc3c(c2)N(Cc2c(F)cccc2Cl)C(=O)c2ccccc2S3)CC1	·	–	·	·	–	?
CCCCNc1cc(NC(C)=O)cc2cc(OC)c(OC)cc12	–	–	–	–	44.7µM	?
Cc1cccc(-c2nc3c4ccccc4n(CC(=O)Nc4cccc(F)c4)c(=O)n3n2)c1	–	–	·	·	–	–
COC(=O)c1ccc(NC2c3ncccc3C(=O)N2Cc2cccs2)cc1 (stereo unspecified)	–	–	·	–	?	–
CCOc1ccc(NC(=O)c2sc(-n3nc(C)c(Cc4ccc(Cl)cc4)c3C)nc2C)cc1	?	–	·	·	–	–
CCOC(=O)C(=O)N1CCN(c2cc3c(cc2[N+](=O)[O-])n(C)c(=O)n3C)CC1	50µM	–	–	–	–	–
NC(=O)CNc1n[nH]c(=S)[nH]c1=O	–	–	–	79µM	·	20µM
O=C1CCc2cc(S(=O)(=O)Nc3ccc4ncccc4c3)ccc2N1	·	·	·	·	·	–
Cc1ccc(C)c(N2CCN(C(=O)c3cc(S(=O)(=O)N4CCCCC4)cn3C)CC2)c1	–	–	·	·	–	?
CC(=O)c1ccc(N2CCN(S(=O)(=O)c3ccc4c(c3)CC(=O)N4)CC2)cc1	–	–	·	–	·	–
COc1ccc(/C=C2\CCCC(C(=O)C(F)(F)F)=C2O)cc1	–	–	·	–	8.9µM	–
Cc1cc(C)n(-c2nnc(C)n2/N=C/c2ccco2)n1	–	–	·	–	–	–
Cc1ccc(S(=O)(=O)Nc2c(C)nc3nc(C)[nH]n3c2=O)c(C)c1	–	–	·	–	–	–
